The source of these data is PubChem BioAssay AID623868 (Vanderbilt High Throughput Screening Facility, 2012).

Among all 2,100 compounds or so, about 760 (36%) were called active. Only a sample is shown. A number with no mark means an inactive call.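 How the source made its calls: active means thallium-flux fluorescence traces judged by eye to show enhanced or reduced glutamate response, manual score 1 or -1, so both directions (some results past the limit were not filed as active); inactive means the rest, including fluorescent or raised-baseline compounds.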

The nature of the assay: non-GIRK thallium flux modulation in mGlu8 cells, confirmation, counter-screen for GIRK activator project, cell-based, HEK-293 rmGlu8, no GIRK (AID 623868).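 Further: extra codes mark interference with 3 for fluorescent and 4 for baseline rise.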 Particulars: thallium flux fluorescence, at 10 µM, actives lie on both sides, codes: 1 enhancer, -1 blocker, 0 none, thallium stimulus containing EC20 glutamate. Background: A counterscreen serves to expose hits that act by an unwanted route or on another target.
For the compound `CCN1c2ccccc2-c2nc3ccccc3n2C1c1ccco1` (centres undefined), the manual score is 0.
The value for `CSCSC1=C(C#N)C(c2ccc(Cl)cc2)C(C(C)=O)=C(C)N1` (centres undefined) was 0; that for `O=C(CSCc1ccc(Br)cc1)N=Nc1c(O)[nH]c2ccccc12` was 1 (active).
The value for `COC(=O)c1ccccc1NC(=S)NC(NC(=O)c1ccco1)C(Cl)(Cl)Cl` (centres undefined) was 1 (active).
The value for `CCCN(CCC)CCCNC(=O)c1cc2c(=O)n(C)c3ccccc3c2n1C` was 0; that for `N#C/C(=N\Nc1ccc(Cl)cc1)C(=O)c1ccccc1` was -1 (active); that for `O=C(Nc1nncs1)c1ccccc1NS(=O)(=O)c1cccs1` was 0.
On to `Cc1ccc(NC(=O)CN2c3cccc4cccc(c34)S2(=O)=O)cc1S(=O)(=O)N1CCOCC1`, for which the manual score is 0.
The value for `Fc1ccc(NC(=S)NCc2ccccc2Cl)cc1` was 0; that for `Cc1cc(C)c2nc(NC(=O)c3cc(C)on3)sc2c1` was 1 (active); that for `C=CCNC(=O)C1CC(=O)N(c2ccc(OCC(=O)Nc3ccccc3)cc2)C1` (centres undefined) was 0.
The value for `Cc1ccc(NC(=S)NCc2ccccc2)cc1[N+](=O)[O-]` was 0; that for `Cn1ncc2cc(NC(=S)NC(=O)c3ccccc3)ccc21` was 1 (active).
For the compound `CN=C1c2c(-c3ccccc3)c3cc(OC)ccc3n2CCN1C`, the manual score was 0.
The value for `CCOc1ccc(NC(=O)Nc2cccs2)cc1` was 0; that for `Cc1ccc(S(=O)(=O)N/N=C/c2ccc(OC3CSC3)cc2)cc1` was 0.
Consider `CN(C)Cc1c(O)c(Cl)cc2c3c(c(=O)oc12)CCCC3`, for which the manual score was 0.
With `CC(C)C1Cc2c(sc3c2c(=O)n(Cc2ccccc2)c2nncn32)CO1` (centres undefined), the manual score is -0.5.
The value for `CCCCn1c(N)c(C(=S)NC(=O)CC(C)C)c(=O)n(C)c1=O` was 1 (active); that for `CC(C)(C)c1ccc(SCC(N)=O)cc1` was 0; that for `CCOC(=O)CSc1cc(CSc2ccccc2)nc(-c2ccccc2)n1` was 0.
`COc1ccc(OC)c(S(=O)(=O)N(C)CC(=O)N2CCN(c3ccccc3F)CC2)c1`: the manual score is 0.
The value for `Cc1ccc(NC(=S)N=Nc2c(O)n(C)c3ccc(S(=O)(=O)N4CCOCC4)cc23)cc1` was 1 (active).
The value for `CCOC(=O)C1=C(CC)Nc2ccccc2N=C1NC(=O)Nc1ccc(Cl)c(Cl)c1` was 0; that for `Cc1ccc(C)c(N2CCN(C(=O)CCCOc3cc(=O)n(C)c4ccccc34)CC2)c1` was 0; that for `O=S(=O)(Nc1cc(Cl)ccc1N1CCCCC1)c1cccs1` was 1 (active).
The value for `COC(=O)c1ccccc1NC(=O)Nc1cnccn1` was 0; that for `O=c1c2ccccc2[nH]c(=S)n1C1CCCCC1` was 1 (active).
Regarding `CCCc1noc2c1/C(=N\O)CC(CC(C)SCC)C2` (centres undefined), the manual score is 0.
The value for `CCOc1ccc(-n2c(SC(C)C(=O)OC)nc3c(c2=O)SCC3)cc1` (centres undefined) was -1 (active); that for `Cn1c(=O)c2c(nc3sccn32)n(C)c1=O` was 0; that for `COc1ccc(-c2nnc(NC(=O)c3ccc(S(=O)(=O)N4CCc5ccccc5C4)cc3)o2)cc1` was 1 (active).
In the case of `Cc1cc([N+](=O)[O-])ccc1-c1ccc(C2Nc3ccccc3C(=O)N2O)o1` (centres undefined), the manual score was 1 (active).
The value for `CN(C)S(=O)(=O)c1cccc(NC(=O)Cc2ccc(Cl)cc2)c1` was 0; that for `O=C(Nc1ccncc1)c1ccc2c(c1)C(=O)N(C1CCCCC1)C2=O` was 0; that for `Cc1cc(N2C(=O)C(O)=C(C(=O)c3ccc(C)o3)C2c2cccs2)no1` (centres undefined) was -1 (active).
The value for `CC1CSc2ccccc2NC1=S` (centres undefined) was 0.
The value for `Cc1ccccc1NC1=C(Cl)C(=O)OC1OC(=O)c1ccco1` (centres undefined) was -1 (active).
`COC(=O)c1c(NC(=O)Cc2cccs2)sc(C(=O)NC2CCCCC2)c1C`: the manual score was 0.
The value for `O=C(Oc1c(Cl)cc(Cl)c2cccnc12)c1ccco1` was 1 (active); that for `C/C(=N\NC(N)=S)c1ccc(Cl)s1` was 0.5; that for `O=C(Nc1cccs1)Nc1c(F)c(F)c(F)c(F)c1F` was 0.
The value for `Cc1ccc(-c2nc3ccccc3o2)cc1NC(=S)NC(=O)c1cc2ccccc2o1` was 0; that for `CCn1c2ccccc2c2cc(/C=N/n3cn[nH]c3=S)ccc21` was 1 (active); that for `O=C(NNC(=O)c1sccc1-n1cccc1)c1cccc(Cl)c1` was 1 (active).
The value for `CCc1ccc2c(c1)c(N=NC1=NC(=O)CS1)c(O)n2CC` was 1 (active); that for `COc1c(Cl)cc(Cl)cc1CNCCNCC(C)O` (centres undefined) was 0; that for `CSc1cccc(NC(=O)CN(c2ccccc2)S(=O)(=O)N(C)C)c1` was 0.
Consider `CC(Sc1nc2ccccc2c(=O)[nH]1)C(=O)O` (centres undefined), for which the manual score was 0.
On to `CCOc1ccc(OCCSc2nc3ccccc3[nH]2)cc1`, for which the manual score was 0.
The value for `CCOc1cc(N2CCOCC2)c(OCC)cc1NC(=O)COC(=O)CCc1c[nH]c2ccccc12` was 0.
The value for `C=CCN(CC=C)C(=S)NC(=O)c1ccc(C)c(Br)c1` was 1 (active); that for `COc1cc2c(C(=O)N3CCN(C4CCCCC4)CC3)cn(CC(C)C)c(=O)c2cc1OC` was 0.
The value for `COC(=O)c1c(NC(=O)CSc2nnc(-c3cccnc3)n2Cc2ccco2)sc(C)c1C` was -1 (active); that for `Cc1ccc(-c2cc(-c3cccs3)[nH]n2)c(O)c1` was 0.
On to `O=c1[nH]c(SCc2ccccc2Cl)nc2c1CCCC2`, for which the manual score is 0.
The value for `COc1cccc(OCCc2c(C)n[nH]c2C)c1` was 0.
The value for `CCCCOC(=O)c1ccc(NC(=S)NC(=O)c2c(Cl)cnn2CC)cc1` was 1 (active).
With `CC(C)n1c(NCc2c[nH]c3ccccc23)nc2ccccc21`, the manual score was 0.
For `COc1ccc(-c2nnc(NC(=O)c3ccc(S(=O)(=O)N4COCC4(C)C)cc3)o2)cc1`, the manual score was 1 (active).
The value for `CCCc1cc(=O)n2[nH]c(-c3ccc(Br)cc3)cc2n1` was 0.
The value for `O=C(NC(=S)N1CCN(c2ccc([N+](=O)[O-])cc2)CC1)c1ccc(F)cc1` was 1 (active); that for `CCCOC(=O)c1ccc(-c2c(C)noc2-c2ccc(OC)cc2O)o1` was -1 (active).
The value for `CCCCCCn1c(=O)[nH]c2nc3cc(N)ccc3nc2c1=O` was 3; that for `O=C(NC(NC(=S)Nc1ccc(Cl)cc1Cl)C(Cl)(Cl)Cl)c1cccc([N+](=O)[O-])c1` (centres undefined) was 1 (active).
On to `COc1cccc2sc(Nc3nnc(-c4cccs4)o3)nc12`, for which the manual score was 1 (active).
Take `O=C(/C=C/c1ccccc1)c1cc(Br)ccc(=O)c1O`: the manual score was 1 (active).
For the compound `CCn1c(=O)c(C(=O)NCCCO)c(O)c2ccccc21`, the manual score was 0.
The value for `CCC1CCCCN1C(=S)NC(=O)c1ccc([N+](=O)[O-])cc1` (centres undefined) was 1 (active).
The value for `Cc1sccc1C1C(C#N)=C(N)SC(N)=C1C#N` was -1 (active); that for `N#CC1(Cc2ccc([N+](=O)[O-])cc2)c2ccccc2C=CN1C(=O)c1ccccc1` (centres undefined) was 0; that for `COC(=O)c1ccc(CSc2ccc3nnc(-c4ccccc4)n3n2)o1` was -1 (active).
The value for `CCOc1ccccc1N1CCN(C(=S)NC(=O)C23CC4CC(CC(C4)C2)C3)CC1` was 0.5; that for `Cc1ccc(C2CC2C(=O)NNC(=S)Nc2ccc(Cl)cc2)cc1` (centres undefined) was 0.5.
As for `Cc1nc(N2CCN(C(=O)COc3ccccc3)CC2)c2c(C)c(C)sc2n1`, the manual score was -1 (active).
The value for `COc1ccc(/C=N/NC(=O)c2nc(-c3ccccc3)cc(-c3ccccc3)n2)cc1` was 0.
In the case of `COCCCNc1c2c3c(cccc3[nH]c1=O)C(=O)c1ccccc1-2`, the manual score was 3.
With `CCCn1c(NCc2ccc(N(C)C)cc2)nc2ccccc21`, the manual score is 0.
Regarding `Cc1ccc(SC(C)C(=O)Nc2ccc(S(=O)(=O)N3CCOCC3)cc2)cc1` (centres undefined), the manual score is 0.
The value for `S=C(N/N=C/c1ccc(Cl)cc1)N1CCOCC1` was 1 (active); that for `Nn1c(SC/C=C/c2ccccc2)nnc1-c1ccccn1` was 0; that for `Cc1ccc(-n2[nH]c(C)c(/C=N/c3ccccn3)c2=O)cc1` was 0.5.
The value for `CCCCOc1ccccc1C1C(C(=O)OC)=C(C)N(C)C(C)=C1C(=O)OC` was 0; that for `CCn1c(SCC(N)=O)nc2sc3c(c2c1=O)CCCC3` was 1 (active).
The value for `S=c1[nH]nc(CSc2nc3ccccc3s2)n1C1CCCCC1` was 1 (active).
Turning to `Cc1cccc(C)c1NC1=NC(=S)N(c2ccc(N(C)C)cc2)C1(C)C`, the manual score was 1 (active).
The value for `Nc1c(-c2ccccc2)cnn1-c1ccc(C(=O)O)cc1` was 0; that for `CC1CCCCN1Cc1nc2c(c(=O)n(C)c(=O)n2C)n1CCc1ccccc1` (centres undefined) was 0.
The value for `O=C(NC(=S)Nc1ccc2c(c1)OCCO2)c1ccccc1` was 1 (active).
In the case of `Cc1cnc(NC(=O)CSc2nc3ccccc3c(=O)[nH]2)s1`, the manual score is 0.
The value for `O=C1CN(C(=O)CSc2nc3ccccc3c(=O)n2Cc2ccc(F)cc2)c2ccccc2N1` was 1 (active); that for `Cc1c(C(=O)O)[nH]c2c1C(=O)CC(c1ccc(Cl)cc1)C2` (centres undefined) was 0; that for `O=C(Cc1ccccc1)NC(=S)Nc1cccc(C(F)(F)F)c1` was 0.
The value for `CC(=O)c1c(N2CCCC2)[nH]c(-c2ccccc2)nc1=S` was 1 (active).
Take `O=C(NC(=S)NC1CCCCCC1)c1cncc(Br)c1`: the manual score was 1 (active).
The value for `CCOc1cc(C(=O)NCc2ccncc2)cc(OCC)c1OCC` was 0; that for `COc1ccc(C(OC(=O)c2cccs2)C(=O)NCC2CCCO2)cc1` (centres undefined) was 0.
The value for `CC(=O)c1cccc(NC(=O)C2CCCN2S(=O)(=O)c2cccc3cccnc23)c1` (centres undefined) was 0.
The value for `O=c1c2ccc(Cl)cc2[nH]c(=S)n1CCC1=CCCCC1` was 1 (active).
For the compound `COc1ccc(-c2nnc(NC(=O)c3ccc(S(=O)(=O)N4CCCc5ccccc54)cc3)o2)cc1`, the manual score was 1 (active).
The value for `CCC1CCCN1Cn1cnc2c([nH]c3ccc(OC)cc32)c1=O` (centres undefined) was 0.
The value for `O=C(O)CC/C(=C\c1cc([N+](=O)[O-])ccc1Cl)c1nc2ccccc2s1` was -1 (active); that for `C=CCN(CC=C)C(=S)NC(=O)/C=C/c1ccc(C)cc1` was 1 (active); that for `CCOC(=O)/C(C#N)=C/C1=C(N2CCCC2)CC(C)(C)OC1` was 0.
The value for `O=P(CCCCCCCCCP(=O)(c1ccccc1)c1ccccc1)(c1ccccc1)c1ccccc1` was -0.5.
`CC(C)c1ccccc1NC(=O)COC(=O)/C=C/c1cccc([N+](=O)[O-])c1`: the manual score is 0.
The value for `O=C(NCc1ccccc1)C(=O)Nc1nc(C23CC4CC(CC(C4)C2)C3)cs1` was 0.
The value for `CC(C)OCCCNC(=O)c1cccc(NC(=O)c2ccccc2)c1` was 0; that for `CC1CCCN(S(=O)(=O)c2ccc(C(=O)Nc3nnc(-c4ccccc4Cl)o3)cc2)C1` (centres undefined) was 1 (active).
